aSyn 5UTR act = Activators via SNCA 5'UTR binding, MLPCN; alpha-synuclein 5'UTR reporter, activators screen; activity score, % (tested at 7.5 µM), hits read low; actives 7.1% (n = 300,000); AID 1814; in the data active = activity score below about -60%
An asterisk follows results filed as active. A selection follows.

SMILES	aSyn 5UTR act
O=C(Nc1ccc(Cc2ccncc2)cc1)c1ccc([N+](=O)[O-])o1	-150*
Clc1ccc(-c2nnsc2SCc2ccccc2)cc1	-75*
O=C(Nc1cc2ccccc2oc1=O)c1ccccc1	74
COc1ccccc1C(=O)Nc1ccc2c(c1)OCO2	-245*
O=S(=O)(/N=C(/Nc1ccccn1)c1ccc(Cl)cc1)c1ccc(Cl)cc1	-91*
Cc1ccc(C(C)(C)NC(=O)C2CCC(=O)N(C3CCCCCC3)C2)cc1 (stereo not drawn)	-147*
O=C(NCCc1ccccc1)c1cnc2ccccn2c1=O	-73*
CCNC(=O)c1ccc(CSc2nc3ccccc3s2)cc1	-65*
COCC(=O)Nc1cc(C(=O)Nc2ccccc2)ccc1Cl	-79*
C(=N\Nc1nc2ccccc2[nH]1)/c1cccs1	-172*
COc1ccc(Br)cc1CNC(=O)C1CCN(C(=O)N(C)C)CC1	78
O=C1CCCc2c1[nH]c1ccc(Cl)cc21	63
Cc1cc(C)cc(NC(=O)/C(C#N)=C/c2cn(CC(=O)NCc3ccco3)c3ccccc23)c1	111
c1ccc(-c2cccc(-c3ccccn3)n2)nc1	77
O=C1NC(=S)N/C1=C/c1cccc2ccccc12	-129*
CCOc1cccc(-c2cc(C(=O)NN)[nH]n2)c1	-64*
CC(C)(C)c1csc(NC(=O)c2cccs2)n1	-84*
Cc1c(C)c(C)c2[nH]c(-c3ccc4c(c3)OCO4)nc2c1C	-76*
O=C(C#Cc1ccccc1)Nc1cccc(F)c1	-383*
CC(C)CSc1nnc2c3ccccc3n(C)c2n1	-75*
CCN(CC)S(=O)(=O)c1cccc(C(=O)Nc2ccc(Cl)cn2)c1	-76*
Cc1cc(=O)[nH]c2nnc(-c3ccc(Br)cc3)n12	-62*
COc1cc(Cl)ccc1OCc1cc(C(=O)NC(C)Cc2cnccn2)no1 (stereo not drawn)	-145*
O=C(CCCC(=O)c1ccc(F)cc1)c1ccc(F)cc1	-118*
CC(NC(=O)CCc1nnc(-c2ccc(-c3ccccc3)cc2)o1)c1nccs1 (stereo not drawn)	89
SMILES	aSyn 5UTR act
O=C1/C(=C/c2ccco2)CCc2ccccc21	-140*
N/C(=N\c1nc2ccccc2o1)NC(=O)c1ccc(Cl)cc1	-87*
O=c1c(-c2ccc([N+](=O)[O-])cc2)coc2c(O)c(O)ccc12	-91*
c1ccc(Cn2c(-c3ccco3)nc3nc4ccccc4nc32)cc1	-215*
NC(=NCCCCCCN=C(N)/N=C(\N)Nc1ccc(Cl)cc1)/N=C(\N)Nc1ccc(Cl)cc1	96
O=C(/C=C/c1cccc(Oc2ccccc2)c1)N1CCOCC1	-95*
Cc1cc(NCCCN2CCOCC2)n2ncc(-c3ccccc3)c2n1	-95*
Cc1ccc(NC(=O)C(=S)NCc2ccco2)cc1	-135*
O=C(NC1=NCCS1)c1ccc(Cl)cc1	-180*
Cc1cc2ncc(-c3cccc(Cl)c3)cn2n1	-117*
CCOC(=O)c1ccc(CNCc2ccccc2)cc1	-66*
COc1ccc(OCc2cc(C(=O)N3CCN(CC4CC4)CC3)no2)c(Cl)c1	-87*
O=C(CSc1ccccc1)NCc1ccccc1	-69*
COC(=O)c1ccc(C(=O)N=c2sccn2C)cc1	-148*
CC(C)(C)OC(=O)N/N=C\C=C\c1ccc2c(c1)OCO2	-197*
COc1ccc(-c2ccc(C3C(C#N)=C(N)Oc4n[nH]c(C)c43)o2)cc1 (stereo not drawn)	-65*
CC1(C)Cc2c(sc3nc(N/N=C/c4ccccc4)[nH]c(=O)c23)CO1	-78*
O=C(c1ccccc1)c1nnc(-c2ccccc2F)o1	-104*
Fc1ccc(-c2csc(/C=C/c3ccc4c(c3)OCO4)n2)cc1	-186*
CCCCCOc1ccc(Cl)cc1CN1CCOCC1	-78*
COc1ccc(C(=O)C[n+]2ccccc2/C=N/O)cc1	-82*
CCN(CC)c1ccc(/C=N/NC(=O)c2cccc(S(=O)(=O)Nc3ccccc3OC)c2)c(O)c1	95
O=C(CSc1ccc(F)cc1)Nc1ccc(Br)cc1	-149*
CN(C)c1ccc(/C=N\NC(=O)c2cccc3cc[nH]c23)cc1	-69*
Cc1cc2oc(C(=O)Nc3cccnc3)c(C)c2cc1C	-114*
SMILES	aSyn 5UTR act
Fc1ccc(-c2ccc(CNCc3ccccn3)o2)cc1	-91*
Cc1nn(Cc2ccc(Cl)cc2)c(C)c1NC(=O)c1cc(-c2ccc3c(c2)OCO3)on1	61
CC(=O)Nc1ccc(C2CC(c3ccc(Cl)cc3)=NN2c2ccccc2)cc1 (stereo not drawn)	-79*
COc1ccccc1C(=O)Nc1ccc2c(c1)nc(CCNC(C)=O)n2C	-73*
O=C(NCc1cccnc1)/C(=C\c1ccc(-c2ccc(Cl)c(Cl)c2)o1)S(=O)(=O)c1ccccc1	-332*
CCCc1ccc2oc(C(=O)N(Cc3nccn3C)C(C)C)c(C)c2c1	-73*
O=C1CS/C(=N/N=C/c2ccccc2)N1Cc1ccco1	-81*
C/C(=N\NC(=O)c1ccc2c(c1)OCCO2)c1ccccc1	73
Cc1cccc(NC(=O)c2ccc(NCC3CCCO3)c([N+](=O)[O-])c2)n1 (stereo not drawn)	-121*
O=C(/C=C/c1ccccc1)c1ccc2c3c(cccc13)CC2	-87*
COc1ccc(Br)c(C(=O)Nc2nc3ccccc3[nH]2)c1	-87*
Fc1cccc2sc(Nc3nc4ccccc4s3)nc12	-309*
COc1ccc(NC(=O)Nc2ccc([N+](=O)[O-])cc2)cn1	-102*
CCN(CC)S(=O)(=O)c1ccc(N/N=C/c2cc(OC)ccc2O)nc1	87
COc1ccc(NC(=S)Nc2ccccn2)cc1	-168*
CCCn1nnc(NC(=O)c2ccc(-c3cccc(Cl)c3)o2)n1	-80*
CS(=O)(=O)N1N=C(c2ccccc2)CC1c1ccc2c(c1)OCO2 (stereo not drawn)	-275*
CC1CCN(CCCOc2ccc(OCc3ccccc3)cc2)CC1	-69*
Cn1c(/C=C/c2ccc(Br)cc2)nc2ccccc2c1=O	-171*
Oc1c(CN2CCCCC2)cc(Br)c2cccnc12	112
O=C(CSc1cccs1)NCCc1ccccc1	-64*
CCn1c(-c2ccc(-c3ccccc3)cc2)c[nH]c1=S	-65*
Cc1cccc(NC(=O)c2cc(-c3cc(C)cc(C)c3O)n[nH]2)c1	-67*
[O-]/C(=C(\C(=S)Nc1ccc(Cl)cc1)[n+]1ccccc1)c1ccc(OC(F)F)cc1	-79*
COc1ccc(-c2oc3cc(OC)c(O)c(OC)c3c(=O)c2OC)cc1O	65
SMILES	aSyn 5UTR act
Cc1ccc2c(Cl)c(C(=O)Nc3cccnc3)sc2c1	-73*
CCOC(=O)C1CCCCN1C(=O)CCc1nnc(-c2ccc3c(c2)OCO3)o1 (stereo not drawn)	-65*
COc1ccc(CNc2ccc(C)c(C)c2)cc1	-72*
CS(=O)(=O)c1ccc2nc(NC(=O)C3COc4ccccc4O3)sc2c1 (stereo not drawn)	-98*
O=C(Nc1nc(-c2ccccn2)cs1)c1cccc(-n2cnnn2)c1	83
O=c1cc(-c2ccccc2)nc2cc(-c3ccc(F)cc3)[nH]n12	-109*
c1ccc(C2=NNC(c3ccccn3)=NN2)nc1	-118*
Oc1ccc(/C=N/Nc2ccc(Cl)nn2)cc1O	-134*
CCOC(=O)c1sc(NC(=O)CSc2nc3c(cc2C#N)CCCCCC3)c(C#N)c1C	-74*
OC(COc1ccc(-c2ccccc2)cc1)CN1CCOCC1 (stereo not drawn)	-73*
Cc1ccc(C(=O)Nc2ccc(CN3CCS(=O)(=O)CC3)cc2)cc1C	-78*
CCC(CC)NC(=O)/C=C/c1ccccc1Cl	-100*

High-throughput results from PubChem BioAssay.
